# Vif-A3F inh = inhibitors of Vif-A3F interaction; actives 0.2% (n = 390,000); AID 602313; HeLa A3F-eYFP + Vif (tagged APOBEC3F with the HIV-1 protein that degrades it), YFP fluorescence increase; Potency, µM (titrated, usually from 46.1 µM), inactives show at the highest dose activity, negative = active; also: potency is read from the fitted curve at half-maximal effect; % of control where 0% means no effect; nearly all actives have a fitted effect of over 65% in size
#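 Fluorescence increase (Ex 488/Em 500-530) after overnight compound treatment at 37 deg C flags inhibition of Vif-driven A3F-eYFP loss in stable HeLa A3F-eYFP/Vif cells seeded overnight beforehand.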
# SW480 rereplic = inducers of DNA re-replication in SW480 colon cancer cells; SW480 DNA re-replication, Hoechst DNA content imaging, 48 h; Potency, µM (top dose mostly 46.1 µM), for inactives: at the highest dose re-replication activation, usual class: activators; actives 1.8% (n = 340,000); also: potency is read from the fitted curve at half-maximal effect; % of control where 0% means no effect; nearly all actives have a fitted effect of over 55% in size
#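 Image-based read-out: total Hoechst fluorescence of nuclei (405 nm excitation, 500-530 nm emission), with hits raising the fraction of high-intensity nuclei. SW480 colon cells incubated 48 hr with compounds at 37 C.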
# MCF10A rerep = induces DNA re-replication in MCF 10a normal breast cells; MCF 10A DNA re-replication, Hoechst nuclear intensity, 48 h; Potency, µM (top dose mostly 46.1 µM), for inactives: at the highest dose activity, positive = re-replication, usual class: activators; actives 2.9% (n = 350,000); AID 624296; also: potency is read from the fitted curve at half-maximal effect; % of control where 0% means no effect; nearly all actives have a fitted effect of over 50% in size
# Giardia killer = kills Giardia lamblia; Giardia lamblia trophozoite viability; activity change, % at 7.66 µM, hits read low; actives 0.15% (n = 340,000); AID 540267; in the data active = activity change below about -80%; inconclusive = between about -30% and that limit;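 also: parasites exposed to compound for two days anaerobically before the ATP read; % is scaled to controls: 0 for no effect and ±100 for the full control effect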
#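 Viability, read as ATP luminescence: trophozoites at 100 cells/well, compound added, 48 hrs anaerobic at 37 deg C, then 15-30 min room-temperature development before reading.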
# Vif-A3G inh = Vif-A3G binding inhibition; Q9HC16; HeLa A3G-eYFP + Vif (tagged APOBEC3G with the HIV-1 protein that degrades it), YFP fluorescence, overnight; Potency, µM (top dose mostly 46.1 µM), without a hit: at the highest dose activity, negative = active, hits mostly inhibitors; actives 0.076% (n = 410,000); also: potency is read from the fitted curve at half-maximal effect; % is scaled to controls: 0 for no effect and ±100 for the full control effect; nearly all actives have a fitted effect of over 60% in size
# Target sequence (Q9HC16 whole entry, looked up): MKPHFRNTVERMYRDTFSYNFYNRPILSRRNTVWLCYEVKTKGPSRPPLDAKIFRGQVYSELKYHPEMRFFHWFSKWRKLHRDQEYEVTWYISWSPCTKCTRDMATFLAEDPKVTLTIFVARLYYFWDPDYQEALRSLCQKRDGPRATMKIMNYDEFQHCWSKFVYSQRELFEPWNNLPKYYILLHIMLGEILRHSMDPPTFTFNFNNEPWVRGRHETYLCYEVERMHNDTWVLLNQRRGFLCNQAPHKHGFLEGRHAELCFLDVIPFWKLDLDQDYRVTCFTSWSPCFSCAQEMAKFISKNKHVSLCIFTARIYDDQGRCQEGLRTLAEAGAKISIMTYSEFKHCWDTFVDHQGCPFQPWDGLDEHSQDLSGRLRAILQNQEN
#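 Read-out is eYFP fluorescence (Ex 488/Em 500-530) from Vif-expressing HeLa A3G-eYFP cells; more signal means A3G escaped Vif-mediated degradation. Cells plated overnight, compound pinned in, incubated overnight at 37 deg C.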
# IL-1B inflam inh = inhibitors of inflammasome signaling (IL-1 beta secretion). AID 743279. actives 4.7% (n = 360,000). THP-1 LPS/ATP IL-1B secretion, AlphaLISA, 16 h; hits give low values. activity change, % at 57.5 µM; in the data active = activity change below about -50%; inconclusive = mostly about -30% to -49%; also: % is scaled to controls: 0 for no effect and ±100 for the full control effect
#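 Secreted IL-1B measured by AlphaLISA bead assay after 16 h compound exposure of THP-1 cells; compounds (final up to 57.5 uM) added 1 h before LPS (250 ng/mL) and ATP (1.25 mM) stimulation; lower signal means less secretion.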
# * hit, by the source's call; ? = inconclusive; . = no result shown. In the library only some 6.9% were active in any assay of this set; here they are far more common. Unless noted, calls follow the shape of the dose curve; as a rule, active = well fitted curve in the direction sought with a large enough effect; inconclusive = small, poorly fitted or top-dose-only effect, or another doubt; inactive = no such curve, though single readings can be large; an effect the other way counts as inactive or inconclusive.
SMILES,Vif-A3F inh,SW480 rereplic,MCF10A rerep,Giardia killer,Vif-A3G inh,IL-1B inflam inh
COc1cc(/C=C/C(=O)c2ccc(C)cc2)ccc1OCC#N,-17%,16µM*,?,-5,-28%,-114*
COc1ccc(OCc2nc(C#N)c(NCc3ccccc3Cl)o2)cc1,-16%,.,.,.,-5%,.
CCN(CC(O)COc1ccc(OCC(O)CN(CC)C2CCCCC2)cc1)C1CCCCC1 (configuration not stated),-10%,?,2%,-10,3%,-66*
COc1ccc(C2CC(c3cccs3)=NN2C(=O)CSc2nncn2C)cc1OC (configuration not stated),-1%,-7%,4.6µM*,-22,-5%,?
O=C(CN1C(=O)NC2(CCCCC2)C1=O)Oc1ccc2ccc(=O)oc2c1,4%,10µM*,?,14,-4%,13
COc1ccc(CCNC(=O)C2CCN(C(=O)c3ccc(F)cc3)CC2)cc1,-2%,?,0.65µM*,7,0%,13
Cc1ccc(-c2c3c(=O)n(C)c(=O)n(C)c3c3c(C(F)(F)F)nc4ccccc4n23)cc1,-16%,.,.,.,3%,.
O=C(/C=C/c1cn(-c2ccccc2)nc1-c1cccnc1)N1CCCC1,2%,-2%,-1%,-6,3%,-12
O=C(CSc1ncccn1)Nc1ncc(C(F)(F)F)cc1Cl,0%,-61%,2.1µM*,14,2%,10
Cc1ccc(CNC(=O)C2CCCN2C(=O)Nc2ccccc2)cc1 (configuration not stated),2%,-1%,0.65µM*,-1,1%,-7
CC1(C)CC[C@]2(C(=O)O[C@@H]3OC(CO)[C@@H](O)[C@H](O)[C@H]3O)CC[C@]3(C)C(=CCC4[C@@]5(C)CC[C@H](O[C@@H]6OC(C(=O)O)[C@@H](O)[C@H](O)[C@H]6O)C(C)(C)C5CC[C@]43C)[C@@H]2C1 (some centres not stated),4%,-5%,18µM*,8,-15%,17
Cc1ccc(NC(=O)CSc2nc3ccc(Nc4nc(N5CCOCC5)nc(N5CCOCC5)n4)cc3s2)cc1,?,?,5.8µM*,-8,-13%,21
CCC(COC)Oc1cc(NCc2ccccc2)c2ncn(C(C)C)c2c1 (configuration not stated),-23%,?,?,?,?,-90*
CCc1ccc(NC(=O)c2cc3c(C)nc4ccccc4c3o2)cc1,-7%,-6%,?,-7,4%,-139*
Cc1cc(Cl)c(S(=O)(=O)Nc2ccc(S(=O)(=O)N3CCOCC3)cc2)cc1OCC(N)=O,1%,-68%,14%,-8,-1%,5
COc1ccc(-c2nnc3ccc(SCC(=O)N4CCCCCC4)nn23)cc1OC,5%,-4%,5%,-2,2%,-65*
CCOC(=O)Cc1ccc(Nc2nc(NCc3cccs3)nc3ccsc23)cc1,.,.,.,.,0%,-84*
COc1cc(/C=C/C(=O)c2ccc(F)cc2)cc(OC)c1OC,12%,18µM*,?,0,?,-74*
CCN(CC)CCn1c2c(c(SCC(=O)Nc3ccc(C(C)C)cc3)nc1=O)CCCC2,1%,-4%,3%,-2,-6%,-50*
COc1ccc2c(c1)[C@H]1[C@H](CO2)[C@H](c2ccccc2)[C@]2(C)C(=O)Nc3ccccc3C(=O)N12,-6%,?,29µM*,0,-21%,?
Cc1cccc(N2CCN(c3ccc(C(=O)O)cc3NC(=O)c3cccc(Cl)c3)CC2C)c1 (configuration not stated),9%,.,.,.,-4%,.
Cc1cnnn1-c1ccc(C(=O)CCl)cc1,-2%,?,29µM*,-9,-3%,-109*
COc1ccc(NC(=O)c2cc(S(=O)(=O)N3CCCCCC3)cn2C)cc1Cl,-7%,.,.,.,-4%,.
COc1ccc(C2C3=C(CC(C)(C)CC3=O)Oc3ncn4nc(-c5ccccc5)nc4c32)cc1 (configuration not stated),?,-18%,-2%,-14,0%,-8
Cc1ccc(C)c(N2CCN(C(=O)c3cccn3-c3nnc(N4CCCCC4)s3)CC2)c1,6%,.,.,.,0%,.
SMILES,Vif-A3F inh,SW480 rereplic,MCF10A rerep,Giardia killer,Vif-A3G inh,IL-1B inflam inh
CCOc1ccc(/C=C/C(=O)c2ccccc2)cc1,-2%,10%,16%,-19,-6%,?
Cc1ccc(C(=O)NC(=S)Nc2ccccc2N2CCCC2)cc1[N+](=O)[O-],2%,0%,2.6µM*,-10,-8%,-19
Cc1cc(/C=N\NC(=O)COc2cccc3cccnc23)c(C)n1-c1ccccc1,-7%,10%,26%,7,1%,-4
Cc1[nH][nH]c(=O)c1C(c1ccc(-c2ccc(Cl)c(Cl)c2)o1)c1c(C)[nH][nH]c1=O,0%,14%,2.9µM*,-6,?,-22
CN1CCCN(C(=O)Cc2c(Cl)cccc2Cl)c2nc3ccccc3nc21,-2%,16µM*,?,-6,-2%,-7
COC(=O)CSc1nc(N)c2c3c(sc2n1)CCCC3,-1%,-3%,2%,2,-4%,4
Cc1c(C=O)ccc(N(C)C)c1C,.,.,.,.,-2%,.
CCc1c(C)nc2cc(-c3ccc(OC)c(OC)c3)nn2c1NCC1CC1,-11%,-1%,21µM*,-18,0%,-94*
O=C(O)Cc1cn(Cc2cccc(Cl)c2)c2ccccc12,-14%,?,-1%,0,-1%,3
CC(C)C(=O)Nc1ncc(Cc2ccccc2Cl)s1,-3%,0%,3%,6,3%,5
Cc1ccc(Cl)cc1NC(=O)C1CCN(c2nnc(C)c3c(C)n(-c4ccccc4)nc23)CC1,?,.,.,.,-4%,.
O=C(COC(=O)CNC(=O)C1CCCCC1)Nc1ccccc1,0%,-1%,4%,11,0%,-12
C=CCn1c(N)c(C(=O)NCC2CCCO2)c2nc3ccccc3nc21 (configuration not stated),-4%,9.2µM*,-7%,-9,-12%,?
CCN(CC)CCCNC(=O)c1oc2c(c1C)-c1nn(Cc3ccc(Cl)cc3)cc1CC2,?,.,.,.,-2%,.
COc1ccc(CN2CC[C@H]3C=CC[C@@H](C(=O)N4CCN(c5ccccc5)CC4)[C@H]3C2=O)cc1OC,.,.,.,.,-2%,.
CC(=O)C1=C(C)NC(SCC(=O)Nc2nc3ccccc3s2)=C(C#N)C1c1ccc(Cl)cc1 (configuration not stated),-2%,16µM*,22%,-10,-17%,-3
CCCCCNC(=O)c1c[nH]c2ccc(S(=O)(=O)N3CCC(C)CC3)cc2c1=O,1%,.,.,.,8%,.
CCCCNc1ccc2c3c(cccc13)C(=O)N(CCCC)C2=O,-39%,21µM*,7.3µM*,-14,4%,-22
CCN(CC)S(=O)(=O)c1ccc(C)c(NC(=O)CSc2nc3ccc(C)cc3[nH]2)c1,1%,.,5%,-21,-1%,0
